Results as given in PubChem BioAssay AID651871 (Sanford-Burnham Center for Chemical Genomics, 2012).
“And” between values parts separate entries of the source, which are not always exact repeats. Identical values can stand only once.

System: H9c2
Test: protection of cardiomyocytes from stress damage, SAR follow-up, cell-based, panel, H9c2 and HL-1, ATP luminescence, set 2 (AID 651871);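 also: cells exposed to stressor for 2 h before ATP readout; reference of the scale not given here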
Conditions: H9c2/HL-1 cardiomyocytes, 2-deoxyglucose stress, with 2-deoxyglucose; run 14, at 79 µM (top of the series)

| Structure (SMILES) | activity (protection/inhibition) |
| --- | --- |
| COc1ccc2nc(-c3cc(OC)c(OC)c(OC)c3)cc(C(=O)NCC(=O)Nc3ccc(C(C)=O)cc3)c2c1 | 89.3% |
| COc1ccc2c(c1OC)C(=O)N1c3ccccc3C(=O)N(Cc3cccc(Cl)c3Cl)C21 (stereo not drawn) | 74.7% and 78.2% and -6.22% |
| CCOC(=O)c1cccc(NC(=O)CNC(=O)c2cc(-c3cc(OC)c(OC)c(OC)c3)nc3ccccc23)c1 | 95.1% |
